Potency data for 22 molecules are collected here from PubChem BioAssay (NCATS).

Holding throughout (test): Primary qHTS to identify gynecologic anti-cancer compounds using libraries of approved drugs and bioactive compounds (AID 1345084); also: nearly all actives have a fitted effect of over 55% in size
For assay [1], the system named is C33A. Particulars: Gynecologic cancer cell panel viability, ATPlite luminescence, 48 h; series mostly up to 57.5 µM. Summed up:
(§1)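 In this quantitative HTS, cell killing is estimated from loss of ATP-dependent luciferase light. Cells see five compound concentrations over a 48 h exposure.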

The test system of assay [2] is CASKI. To be noted: Gynecologic cancer cell panel viability, ATPlite luminescence, 48 h; series mostly up to 57.5 µM. Put shortly:
as §1

Assay [3] relates to Es-2. To be noted: Gynecologic cancer cell panel viability, ATPlite luminescence, 48 h; series mostly up to 57.5 µM. Summed up:
as §1

The subject of assay [4] is HeLa. Particulars: Gynecologic cancer cell panel viability, ATPlite luminescence, 48 h; series mostly up to 57.5 µM. Put shortly:
as §1

In assay [5] the test system is Hek293T. Particulars: Gynecologic cancer cell panel viability, ATPlite luminescence, 48 h, control line for the selectivity index; series mostly up to 57.5 µM. Put shortly: as §1
Assay [6] has as its system JEG-3. To be noted: Gynecologic cancer cell panel viability, ATPlite luminescence, 48 h; series mostly up to 57.5 µM. Put shortly:
as §1

Results filed as inconclusive are left out. Values without a mark were called inactive. The source made the active and inactive calls. Calls follow the shape of the dose curve; as a rule, active = well fitted cell-killing curve with a large enough effect; inconclusive = small, poorly fitted or top-dose-only effect, or effect the other way; inactive = flat fitted curve, though single readings scatter.
Potency is read from the fitted curve at half-maximal effect.

For `CC(=O)O[C@]1(C(C)=O)CC[C@H]2[C@@H]3CCC4=CC(=O)CCC4=C3[C@@H](c3ccc(N(C)C)cc3)C[C@@]21C`, the Potency entry in assay [1], in assay [2], in assay [3], in assay [4], in assay [5] and in assay [6] was “inactive” throughout.

As to `CC(=O)OC(C)(C)/C=C/C(=O)C(C)(O)C1C(O)CC2(C)C3CC=C(C(C)(C)C(=O)O)C(CC(=O)O)C3(C)C(=O)CC12C` (configuration not stated), the Potency result in assay [1], in assay [2], in assay [3], in assay [4], in assay [5] and in assay [6] was “inactive” in each case.

Turning to `COc1cc(O)cc(/C=C/c2cccc(O)c2)c1`, the Potency result in assay [1], in assay [2], in assay [3], in assay [4], in assay [5] and in assay [6] was “inactive” each time.

Turning to `NCC(CNc1nc(Nc2cccc(NC(=O)N3CCCC3)c2)ncc1I)C(=O)c1cccs1` (configuration not stated), the Potency entry in assay [1], in assay [2], in assay [3], in assay [4], in assay [5] and in assay [6] was “inactive” in each case.

Take `CC/C(C)=C/C(=O)OC1C(OC2(C)CCC3C(C4C(C)CCC42)C3(C)C)OC(C)C(O)C1O` (configuration not stated): the Potency result in assay [1], in assay [2], in assay [3], in assay [4], in assay [5] and in assay [6] was “inactive” each time.

With `O=C1C[C@]23C=CCN4CCC5c6cc7c(cc6N1[C@@]5(CC2)C43)OCO7` (some centres not stated), the Potency result in assay [1], in assay [2], in assay [3], in assay [4], in assay [5] and in assay [6] was “inactive” each time.

Regarding `Cc1cn(CCN2CCN(c3ccccc3-c3cc(C#N)cc(C(=O)NCCCN4CCCC4)c3)CC2)c2ccccc12`, the Potency entry in assay [1], in assay [2], in assay [3], in assay [4], in assay [5] and in assay [6] was “inactive” each time.

`C=CC(C)(O)CC[C@@H]1[C@@]2(C)CCCC(C)(C)C2CC[C@@]1(C)O` (some centres not stated): the Potency entry in assay [1], in assay [2], in assay [3], in assay [4], in assay [5] and in assay [6] was “inactive” throughout.

In the case of `O=C(Nc1ccc(-n2nc(C(F)(F)F)cc2C(F)(F)F)cc1)c1ccncc1F`, the Potency entry in assay [1], in assay [2], in assay [3], in assay [4], in assay [5] and in assay [6] was “inactive” each time.

Regarding `COc1ccc(C(=O)Nc2c(Cl)cncc2Cl)cc1OC1CCCC1`, the Potency result in assay [1], in assay [2], in assay [3], in assay [4], in assay [5] and in assay [6] was “inactive” in each case.

Turning to `CC(=O)C=C=C1C(C)(C)CC(O)CC1(C)O[C@@H]1O[C@H](CO[C@H]2OC[C@](O)(CO)[C@H]2O)[C@@H](O)[C@H](O)[C@H]1O` (some centres not stated), the Potency result in assay [1], in assay [2], in assay [3], in assay [4], in assay [5] and in assay [6] was “inactive” in each case.

In the case of `CN(C)c1ccc(NC(=O)NS(=O)(=O)c2ccc(Cl)cc2)cc1`, the Potency entry in assay [1], in assay [2], in assay [3], in assay [4], in assay [5] and in assay [6] was “inactive” in each case.

As to `CCO[C@H]1CN(C2CCC(O)(c3ccc4c(c3)OCO4)CC2)C[C@@H]1NC(=O)CNC(=O)c1cccc(C(F)(F)F)c1` (some centres not stated), the Potency result in assay [1], in assay [2], in assay [3], in assay [4], in assay [5] and in assay [6] was “inactive” throughout.

Consider `CCCC1(CCC)CCC2(CCN(CCCN(CC)CC)C2)CC1`, for which the Potency in assay [1] was 6.31 µM (active); in assay [2], 8.91 µM (active); in assay [3], 10 µM (active); in assay [4], 7.08 µM (active); in assay [5] it was 8.91 µM (active); in assay [6], 5.62 µM (active).

Turning to `CCOc1ccc(S(=O)(=O)N2CCCCCC2)c2ccccc12`, the Potency result in assay [1], in assay [2], in assay [3], in assay [4], in assay [5] and in assay [6] was “inactive” each time.

As to `CC(C)c1noc(C2CCN(c3ncnc(Nc4ccc(S(C)(=O)=O)cc4F)c3[N+](=O)[O-])CC2)n1`, the Potency result in assay [1], in assay [2], in assay [3], in assay [4], in assay [5] and in assay [6] was “inactive” each time.

Take `CCCC(=O)C1(c2ccccc2)CCN(C(=O)[C@@H](Cc2ccc(OC)cc2)NC(=O)[C@@H](N)Cc2cncn2C)CC1`: the Potency result in assay [1], in assay [2], in assay [3], in assay [4], in assay [5] and in assay [6] was “inactive” each time.

In the case of `CN(C)C(CCOc1cccc2ccccc12)c1ccccc1` (configuration not stated), the Potency result in assay [1], in assay [2], in assay [3], in assay [4], in assay [5] and in assay [6] was “inactive” each time.

Turning to `COc1cc2c(c(OC)c1CC=C(C)C)C[C@H](c1ccc(O)c(CC=C(C)C)c1O)CO2`, the Potency entry in assay [1], in assay [2], in assay [3], in assay [4], in assay [5] and in assay [6] was “inactive” throughout.

Turning to `C=CC(=O)N1CCN(C(=O)CNc2cc(-c3ccccc3Cl)c(Cl)cc2OC)CC1`, the Potency result in assay [1], in assay [2], in assay [3], in assay [4], in assay [5] and in assay [6] was “inactive” each time.

With `CC(=O)OC(C)(C)/C=C/C(=O)[C@](C)(O)[C@H]1C(O)C[C@@]2(C)[C@@H]3CC=C4[C@@H](C=C(O[C@@H]5O[C@H](CO)[C@@H](O)[C@H](O)[C@H]5O)C(=O)C4(C)C)[C@]3(C)C(=O)C[C@]12C` (some centres not stated), the Potency result in assay [1], in assay [2], in assay [3], in assay [4], in assay [5] and in assay [6] was “inactive” each time.

With `COc1ccc2cc3c(NC(=O)c4ccco4)nn(C)c3nc2c1`, the Potency entry in assay [1], in assay [2], in assay [3], in assay [4], in assay [5] and in assay [6] was “inactive” in each case.
